# Experimental data published in PubChem BioAssay (Tox21).
# A number with no mark means an inactive call. Inconclusive results are not listed. A call without a number means that no potency is given here. Calls of active or inactive are those of the source. Unless noted, calls come from the whole dose curve; as a rule, active = well fitted curve in the direction sought with a large enough effect in the repeat runs; inconclusive = weak or mixed curves; inactive = no such curve, though single readings can be large; an effect the other way counts as inactive or inconclusive.
# Legend:
# [1] = qHTS assay to identify small molecule agonists of the estrogen receptor beta (ER-beta) signaling pathway - cell viability counter screen (AID 1259380); note: nearly all actives have a fitted effect of over 30% in size; note: potency is the fitted concentration of half-maximal effect
# Procedure, shortened: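 CellTiter-Glo read, 30 min RT, same wells as bla assay; cells ER-beta-UAS-bla HEK293T; 16 hr compound, 37C; medium 2% charcoal-stripped FBS.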
# [2] = target: Androgen receptor (Homo sapiens) (UniProt P10275); experiment: qHTS assay to identify small molecule agonists of the androgen receptor (AR) signaling pathway in the presence of an antagonist (AID 1259381; calls by dose curve; note: nearly all actives have a fitted effect of over 15% in size)
# Chain of Androgen receptor (Homo sapiens) (P10275 whole entry, looked up): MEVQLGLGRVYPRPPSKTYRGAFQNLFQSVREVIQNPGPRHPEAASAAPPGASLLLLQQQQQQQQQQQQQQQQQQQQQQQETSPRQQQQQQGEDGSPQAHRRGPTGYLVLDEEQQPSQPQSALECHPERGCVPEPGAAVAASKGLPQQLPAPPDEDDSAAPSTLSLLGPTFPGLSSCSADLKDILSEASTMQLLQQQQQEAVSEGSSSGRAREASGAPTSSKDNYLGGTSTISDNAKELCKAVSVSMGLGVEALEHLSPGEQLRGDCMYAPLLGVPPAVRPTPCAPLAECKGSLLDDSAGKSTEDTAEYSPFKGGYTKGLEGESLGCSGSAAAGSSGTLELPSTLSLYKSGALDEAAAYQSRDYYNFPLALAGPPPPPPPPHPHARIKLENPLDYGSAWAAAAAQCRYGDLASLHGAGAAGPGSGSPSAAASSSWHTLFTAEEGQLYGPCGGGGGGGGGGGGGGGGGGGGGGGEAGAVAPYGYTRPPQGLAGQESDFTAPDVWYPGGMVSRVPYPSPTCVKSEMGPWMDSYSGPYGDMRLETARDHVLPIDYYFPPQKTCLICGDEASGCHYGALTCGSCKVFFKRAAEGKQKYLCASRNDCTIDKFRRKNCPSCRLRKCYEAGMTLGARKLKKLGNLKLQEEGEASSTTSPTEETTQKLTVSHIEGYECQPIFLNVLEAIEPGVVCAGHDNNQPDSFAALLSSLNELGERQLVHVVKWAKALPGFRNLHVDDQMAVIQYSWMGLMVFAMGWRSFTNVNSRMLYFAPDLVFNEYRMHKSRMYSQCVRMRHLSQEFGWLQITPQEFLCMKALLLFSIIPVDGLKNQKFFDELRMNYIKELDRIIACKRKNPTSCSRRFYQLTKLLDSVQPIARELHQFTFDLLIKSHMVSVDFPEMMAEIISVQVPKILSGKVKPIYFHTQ
# Procedure, shortened: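 Test compounds at 15 concentrations were incubated for 16hr with MDA-kb2 reporter cells in presence of 3.0uM nilutamide (final). Signal: ONE-Glo luciferase luminescence.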
# [3] = qHTS assay to identify small molecule antagonists of the estrogen receptor beta (ER-beta) signaling pathway - cell viability counter screen (AID 1259382); note: nearly all actives have a fitted effect of over 55% in size; note: potency is the fitted concentration of half-maximal effect
# Procedure, shortened: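 In this multiplexed counter screen, cells were seeded at 2,000 per well in medium with 2% charcoal-stripped FBS and incubated 6 hr before compound and 1nM final E2 were added. Sixteen hours later, ATP-based luminescence reported viability.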
# [4] = target: Estrogen receptor (Homo sapiens) (UniProt P03372); experiment: qHTS assay to identify small molecule agonists of the estrogen receptor alpha (ER-alpha) signaling pathway in the presence of an antagonist (AID 1259383; calls by dose curve; note: top concentration of the series differs between compounds; nearly all actives have a fitted effect of over 15% in size)
# Chain of Estrogen receptor (Homo sapiens) (P03372 whole entry, looked up): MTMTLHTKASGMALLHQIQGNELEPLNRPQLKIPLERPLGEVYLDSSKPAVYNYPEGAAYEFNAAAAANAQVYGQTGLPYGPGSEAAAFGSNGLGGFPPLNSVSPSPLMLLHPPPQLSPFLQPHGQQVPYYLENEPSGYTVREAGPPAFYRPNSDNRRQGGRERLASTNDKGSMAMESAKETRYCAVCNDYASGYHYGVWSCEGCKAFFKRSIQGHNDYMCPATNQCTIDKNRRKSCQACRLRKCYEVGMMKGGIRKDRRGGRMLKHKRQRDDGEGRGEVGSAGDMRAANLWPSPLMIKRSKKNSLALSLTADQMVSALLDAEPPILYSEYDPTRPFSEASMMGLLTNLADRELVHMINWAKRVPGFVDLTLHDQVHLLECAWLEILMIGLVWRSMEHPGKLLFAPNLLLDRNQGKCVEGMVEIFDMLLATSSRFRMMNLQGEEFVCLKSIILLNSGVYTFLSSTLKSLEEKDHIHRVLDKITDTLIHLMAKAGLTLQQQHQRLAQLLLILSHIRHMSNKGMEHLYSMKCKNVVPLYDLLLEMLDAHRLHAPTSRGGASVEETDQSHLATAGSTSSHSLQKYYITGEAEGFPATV
# Procedure, shortened: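 Stably transfected VM7Luc4E2 reporter cells, kept 5 days in charcoal-stripped serum, received ICI-182,780 at 10.0nM final before compound addition. Following 22hr incubation at 37C and 5% CO2, luciferase signal was read by luminescence.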
# [5] = qHTS assay to identify small molecule agonists of the estrogen receptor alpha (ER-alpha) signaling pathway in the presence of an antagonist - cell viability counter screen (AID 1259386);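 note: series mostly up to about 92 µM; cells exposed to compounds for 22 h at 37 °C before the viability read; nearly all actives have a fitted effect of over 30% in size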
# Procedure, shortened: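 Viability counter screen using VM7Luc4E2 (full-length ER-alpha, four ERE-luciferase). The cells were treated with compounds alongside ICI-182,780 10.0nM for 22hr, and live-cell protease fluorescence was quantified with CellTiter-Fluor.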
# [6] = target: Progesterone receptor (Homo sapiens) (UniProt P06401); experiment: qHTS assay to identify small molecule agonists of the progesterone receptor (PR) signaling pathway (AID 1346784; calls by dose curve; note: nearly all actives have a fitted effect of over 30% in size)
# Chain of Progesterone receptor (Homo sapiens) (P06401 whole entry, looked up): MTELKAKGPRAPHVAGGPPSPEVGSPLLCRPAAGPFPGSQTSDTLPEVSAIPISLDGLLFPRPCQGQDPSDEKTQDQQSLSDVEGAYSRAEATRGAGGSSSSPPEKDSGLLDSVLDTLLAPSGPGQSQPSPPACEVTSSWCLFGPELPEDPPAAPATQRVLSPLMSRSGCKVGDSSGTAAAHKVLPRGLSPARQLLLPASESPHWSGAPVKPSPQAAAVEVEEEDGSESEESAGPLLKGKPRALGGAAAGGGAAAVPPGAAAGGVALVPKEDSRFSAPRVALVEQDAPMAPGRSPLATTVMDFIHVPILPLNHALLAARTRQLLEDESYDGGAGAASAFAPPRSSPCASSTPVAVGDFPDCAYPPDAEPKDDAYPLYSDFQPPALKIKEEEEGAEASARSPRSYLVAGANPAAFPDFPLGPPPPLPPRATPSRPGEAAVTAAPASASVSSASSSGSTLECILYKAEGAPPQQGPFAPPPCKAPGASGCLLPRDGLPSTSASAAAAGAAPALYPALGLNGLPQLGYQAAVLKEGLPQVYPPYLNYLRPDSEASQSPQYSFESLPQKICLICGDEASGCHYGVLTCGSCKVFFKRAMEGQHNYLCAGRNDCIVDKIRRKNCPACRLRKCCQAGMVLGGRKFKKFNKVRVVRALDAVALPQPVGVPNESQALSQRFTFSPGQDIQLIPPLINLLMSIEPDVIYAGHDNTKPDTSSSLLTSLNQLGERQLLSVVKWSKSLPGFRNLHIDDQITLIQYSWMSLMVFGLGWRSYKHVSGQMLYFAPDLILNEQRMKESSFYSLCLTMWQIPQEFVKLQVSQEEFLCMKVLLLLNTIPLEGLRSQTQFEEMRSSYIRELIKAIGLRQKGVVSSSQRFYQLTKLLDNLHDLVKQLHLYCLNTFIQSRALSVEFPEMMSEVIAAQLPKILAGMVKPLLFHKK
# Procedure, shortened: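 The screen uses PR-UAS-bla HEK 293T cells in charcoal-stripped serum (2%). Compounds are applied for 16 hr at 37C after a 6 hr pre-incubation, and reporter activity is detected with a FRET beta-lactamase substrate after 2 hr at room temperature.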
# [7] = qHTS assay to identify small molecule antagonists of the progesterone receptor (PR) signaling pathway - cell viability counter screen (AID 1346798); note: series mostly up to about 92 µM; nearly all actives have a fitted effect of over 50% in size
# Procedure, shortened: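 Viability was determined by ATP-based luminescence (CellTiter-Glo) in PR-UAS-bla HEK293T cells cultured in 2% charcoal-stripped serum and incubated 16 hr with compounds under R5020 stimulation.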
# [8] = qHTS assay to identify small molecule agonists of the progesterone receptor (PR) signaling pathway - cell viability counter screen (AID 1346799; calls by dose curve; note: nearly all actives have a fitted effect of over 45% in size)
# Procedure, shortened: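 Viability was scored by ATP luminescence (CellTiter-Glo, 30 min, room temperature) in the same wells used for the reporter readout, after 16 hr compound exposure of PR-UAS-bla HEK293T cells.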
# [9] = qHTS assay to identify small molecule antagonists of the TGF-beta/Smad signaling pathway - cell viability counter screen (AID 1346824); note: nearly all actives have a fitted effect of over 50% in size; note: potency is the fitted concentration of half-maximal effect
# Procedure, shortened: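 SBE-bla HEK 293T cells were plated overnight at 37 C, then given compounds in DMSO plus TGF-beta1 (added as 0.25 ng/mL solution) for 5 hr. After the bla read, CellTiter-Glo was added to the same wells and luminescence read after 30 min at room temperature.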
# [10] = qHTS assay to identify small molecule agonists of the TGF-beta/Smad signaling pathway - cell viability counter screen (AID 1346829); note: top concentration of the series differs between compounds; nearly all actives have a fitted effect of over 45% in size
# Procedure, shortened: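 Same-well cytotoxicity: CellTiter-Glo added after the 2 hr room-temperature beta-lactamase substrate step, luminescence measured 30 min later; cells had 5 hr of compound at 37 C.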
# [11] = qHTS assay to identify small molecule agonists of the TGF-beta/Smad signaling pathway (AID 1346859; active = well fitted activation curve with a large enough effect in the signal ratio in the repeat runs, not every such curve was filed as active; the % refers to the signal ratio; note: series mostly up to about 77 µM)
# Procedure, shortened: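 Dual-wavelength fluorescence (460/530 nm emission) quantified beta-lactamase expression under the Smad binding element in HEK 293T cells following 5 hr compound treatment at 37 C.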
# [12] = Human pregnane X receptor (PXR) small molecule agonists, qHTS cell viability counter screen (AID 1346977); note: nearly all actives have a fitted effect of over 50% in size; note: potency is the fitted concentration of half-maximal effect
# Procedure, shortened: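 HepG2 cells stably carrying the PXR-Luc reporter are cultured with 5% charcoal-stripped FBS and treated with compounds for 24hr. CellTiter-Fluor is added at 23hr and fluorescence is read after 1hr.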
# [13] = Caspase-3/7 induction in HepG2 cells by small molecules, qHTS assay (AID 1346978); note: nearly all actives have a fitted effect of over 15% in size
# Procedure, shortened: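 Wild-type HepG2 cells (2,000/well) were settled 5 h at 37 C, 5% CO2, then exposed to compounds in DMSO for 17 h. Caspase-3/7 activity was read by luminescence 30 min after adding Caspase-Glo 3/7 reagent at room temperature.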
# [14] = qHTS assay to identify small molecule agonists or antagonists of the thyroid stimulating hormone receptor (TSHR) signaling pathway - wild type cell line counter screen (AID 1259384; calls by dose curve)
# Procedure, shortened: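 Wild-type HEK293 cells were plated 18 h at 37 C/5% CO2, pin-dosed with compound plus Ro20-1724 medium, held 30 min at room temperature, then given cAMP-d2 and anti-cAMP-cryptate; fluorescence was read after 1 h. Fifteen concentrations, triplicate.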
# [15] = target: Thyrotropin receptor (Homo sapiens) (UniProt P16473); experiment: qHTS assay to identify small molecule antagonists of the thyroid stimulating hormone receptor (TSHR) signaling pathway (AID 1259385; calls by dose curve; note: nearly all actives have a fitted effect of over 20% in size; note: potency is the fitted concentration of half-maximal effect)
# Chain of Thyrotropin receptor (Homo sapiens) (P16473 whole entry, looked up): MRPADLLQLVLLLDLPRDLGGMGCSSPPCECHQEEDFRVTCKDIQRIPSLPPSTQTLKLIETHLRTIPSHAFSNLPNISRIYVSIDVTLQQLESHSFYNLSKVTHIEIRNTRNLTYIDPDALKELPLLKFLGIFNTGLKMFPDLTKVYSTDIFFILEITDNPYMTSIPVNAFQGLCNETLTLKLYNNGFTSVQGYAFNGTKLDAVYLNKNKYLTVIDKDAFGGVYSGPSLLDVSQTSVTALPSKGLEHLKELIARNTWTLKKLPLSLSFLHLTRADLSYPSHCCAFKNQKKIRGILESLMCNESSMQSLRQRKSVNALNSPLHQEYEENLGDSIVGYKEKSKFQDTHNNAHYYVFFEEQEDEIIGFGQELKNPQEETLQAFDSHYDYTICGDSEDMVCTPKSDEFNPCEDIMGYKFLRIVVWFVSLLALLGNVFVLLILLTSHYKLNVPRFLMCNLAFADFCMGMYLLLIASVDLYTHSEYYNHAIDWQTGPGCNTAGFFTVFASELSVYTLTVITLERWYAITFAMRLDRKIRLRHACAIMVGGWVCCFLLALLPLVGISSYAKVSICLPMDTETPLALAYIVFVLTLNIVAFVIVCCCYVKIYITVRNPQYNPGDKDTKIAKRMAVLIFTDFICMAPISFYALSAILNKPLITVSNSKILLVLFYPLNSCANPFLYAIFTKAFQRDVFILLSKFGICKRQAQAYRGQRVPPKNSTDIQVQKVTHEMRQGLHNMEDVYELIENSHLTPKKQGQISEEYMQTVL
# Procedure, shortened: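 TSHR-HEK293 cells were plated and held 18 h at 37C/5% CO2, then given compound plus Ro20-1724 and stimulated with TSH at 1.5 ng/mL final. After 30 min at room temperature, cAMP was detected with cAMP-d2/anti-cAMP-cryptate (1 h) by fluorescence.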
# [16] = Caspase-3/7 induction in CHO-K1 cells by small molecules, qHTS cell viability counter screen (AID 1346979); note: nearly all actives have a fitted effect of over 35% in size; note: potency is the fitted concentration of half-maximal effect
# Procedure, shortened: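 Seeding: 1,500 CHO-K1 cells/well. Rest: 5hr, 37C. Treatment: compounds in DMSO, 16hr. Read: CellTiter-Fluor, 1hr, fluorescence.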
# [17] = Caspase-3/7 induction in CHO-K1 cells by small molecules, qHTS assay (AID 1346980); note: nearly all actives have a fitted effect of over 15% in size
# Procedure, shortened: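 Wild-type cells were seeded at 1,500 per well and settled 5 hr at 37 C, 5% CO2, then exposed to DMSO-dissolved compounds for 17 hr. Caspase-Glo 3/7 reagent was added, and luminescence was read after 30min at room temperature.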
# [18] = target: Thyrotropin-releasing hormone receptor (Homo sapiens) (UniProt P34981); experiment: qHTS assay to identify small molecule antagonists of the thyrotropin-releasing hormone receptor (TRHR) signaling pathway (AID 1346877; active = well fitted inhibition curve with a large enough effect in the repeat runs, not every such curve was filed as active; note: series mostly up to about 51 µM)
# Chain of Thyrotropin-releasing hormone receptor (Homo sapiens) (P34981 whole entry, looked up): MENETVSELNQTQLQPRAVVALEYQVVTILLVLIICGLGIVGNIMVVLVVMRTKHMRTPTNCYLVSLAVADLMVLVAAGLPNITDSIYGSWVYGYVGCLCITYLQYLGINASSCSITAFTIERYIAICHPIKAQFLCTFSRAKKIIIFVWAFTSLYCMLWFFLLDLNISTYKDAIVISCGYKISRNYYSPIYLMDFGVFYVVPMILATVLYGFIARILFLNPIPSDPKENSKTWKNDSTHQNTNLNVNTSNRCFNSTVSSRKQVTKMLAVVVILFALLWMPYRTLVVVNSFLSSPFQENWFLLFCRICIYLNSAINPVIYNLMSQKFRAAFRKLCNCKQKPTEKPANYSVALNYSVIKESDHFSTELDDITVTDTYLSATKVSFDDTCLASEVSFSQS
# Procedure, shortened: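 Following an 18 h incubation at 37 °C and a 2 h calcium dye load, TRHR-HEK293 cells were exposed to compound (5 min, room temperature) and challenged with TRH, 1 nM final.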
# [19] = target: Thyrotropin-releasing hormone receptor (Homo sapiens) (UniProt P34981); experiment: qHTS assay to identify small molecule agonists of the thyrotropin-releasing hormone receptor (TRHR) signaling pathway (AID 1346891; calls by dose curve;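 note: HEK293 cells expressing TRHR with calcium dye readout; series mostly up to about 58 µM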)
# Procedure, shortened: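 Kinetic fluorescence (3 min, 1 s intervals) reported intracellular calcium after compound transfer onto TRHR-Hek293 cells pre-loaded with dye for 2 h at 37 °C.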
# [20] = target: Progesterone receptor (Homo sapiens) (UniProt P06401); experiment: qHTS assay to identify small molecule antagonists of the progesterone receptor (PR) signaling pathway (AID 1346795; active = well fitted inhibition curve with a large enough effect in the signal ratio in the repeat runs, not every such curve was filed as active; the % refers to the signal ratio)
# Procedure, shortened: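 After 6 hr plating at 37C in 2% stripped-serum medium, PR-UAS-bla HEK293T cells got compounds, then 1 nM R5020. Sixteen hours later, LiveBLAzer substrate was applied for 2 hr at room temperature and fluorescence was recorded.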
Compound,Potency [1],Potency [2],Potency [3],Potency [4],Potency [5],outcome [6],Potency [7],Potency [8],Potency [9],Potency [10],outcome [11],Potency [12],Potency [13],Potency [14],Potency [15],Potency [16],Potency [17],Potency [18],Potency [19],Potency [20]
O=C(Cl)c1ccc(Cl)cc1Cl,inactive,inactive,inactive,inactive,inactive,inactive,inactive,inactive,inactive,inactive,inactive,inactive,inactive,,,,,,,
CN1CCN(C)CC1,inactive,inactive,inactive,inactive,inactive,inactive,inactive,,inactive,inactive,inactive,inactive,inactive,inactive,inactive,inactive,inactive,,,
c1ccc2c(c1)-c1ccc3ccc4cccc5cc-2c1c3c45,inactive,inactive,inactive,inactive,,,inactive,inactive,inactive,inactive,,inactive,inactive,inactive,,,inactive,inactive,inactive,
C=COCCCC,inactive,inactive,inactive,inactive,inactive,inactive,inactive,inactive,inactive,inactive,inactive,inactive,inactive,inactive,inactive,inactive,inactive,,,
COCCC(=O)OC,inactive,inactive,inactive,inactive,inactive,inactive,,inactive,inactive,inactive,inactive,inactive,inactive,inactive,inactive,,inactive,inactive,inactive,
Brc1cc(Br)cc(Br)c1,inactive,inactive,inactive,inactive,inactive,inactive,inactive,,inactive,inactive,inactive,inactive,,inactive,inactive,,inactive,inactive,inactive,inactive
Cc1c[nH]c(=O)[nH]c1=O,inactive,inactive,inactive,inactive,inactive,inactive,inactive,inactive,inactive,inactive,inactive,inactive,inactive,inactive,inactive,inactive,inactive,inactive,inactive,inactive
CC(C)C(=O)C(C)C,inactive,inactive,inactive,inactive,inactive,inactive,inactive,inactive,inactive,inactive,inactive,inactive,inactive,inactive,inactive,,inactive,,,
Cc1cc(C)c(O)c(C(C)(C)C)c1,inactive,inactive,inactive,inactive,,inactive,inactive,inactive,inactive,,inactive,inactive,,inactive,inactive,,inactive,,,inactive
Clc1ccc2c(Cl)ccnc2c1,inactive,inactive,inactive,inactive,inactive,inactive,inactive,inactive,inactive,inactive,inactive,inactive,inactive,inactive,inactive,inactive,inactive,,,inactive
C/C(=N\[Si](C)(C)C)O[Si](C)(C)C,inactive,inactive,inactive,inactive,inactive,inactive,inactive,inactive,inactive,,inactive,inactive,inactive,,,inactive,inactive,inactive,inactive,
O=C1C=CC(=O)N1c1cccc(N2C(=O)C=CC2=O)c1,61.1 µM (active),inactive,68.6 µM (active),inactive,,,,,54.9 µM (active),,inactive,61.1 µM (active),inactive,inactive,21.7 µM (active),5.45 µM (active),inactive,,inactive,
CCC(O)CO (stereo not given),inactive,inactive,inactive,inactive,inactive,inactive,inactive,inactive,inactive,inactive,inactive,inactive,inactive,inactive,inactive,,inactive,inactive,inactive,inactive
CC(C=O)c1ccccc1 (stereo not given),inactive,inactive,inactive,inactive,inactive,inactive,inactive,inactive,inactive,,inactive,inactive,inactive,inactive,inactive,inactive,inactive,inactive,inactive,inactive
CCc1c(C)cc(N)c(CC)c1N,inactive,inactive,inactive,inactive,inactive,inactive,inactive,inactive,,inactive,inactive,inactive,inactive,inactive,,,inactive,inactive,inactive,
